E-sel TNF inh: E-selectin induction blockers in HUVEC – imaging, immunofluorescence, high content, primary screen. AID 1246, 2008. inhibition, % at 2 µM. 120,000 compounds, 0.71% hits. HUVEC TNFa-induced E-selectin immunofluorescence;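 active = inhibition above the batch mean plus 3 SD, and confirmed as a hit on visual image review, cut at about 43% in these data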;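 also: 0% = TNF-stimulated DMSO wells and 100% = unstimulated control wells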
F-actin modifier: modifiers of F-actin cytoskeleton organization, primary screen, imaging, HUVEC, phalloidin staining, high-content imaging; HUVEC TNFa F-actin phalloidin imaging; inhibition, % at 2 µM; 91,000 compounds, 0.18% hits;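 active = inhibition above the batch mean plus 3 SD and confirmed as a hit by visual image inspection, cut at about 30% in these data, passing the limit was not always enough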
TNFa cytotox: cytotoxicity in TNFa-stimulated HUVEC, primary screen, cytotoxicity control for VCAM1 expression modulator project, imaging, Hoechst nuclei count. AID 848, 2007. 93,000 compounds, 0.17% hits. HUVEC TNFalpha-stimulated, Hoechst cell count. cell count reduction, % at 2 µM;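 active = cell count reduction exceeding the screen mean by over 5 SD, scaled to untreated wells per plate, cut at about 78% in these data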;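 also: cells counted after 24 h of TNF alpha exposure following the 1 h pretreatment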
VCAM1 TNFa inh: inhibitors of TNFa-induced VCAM1 expression, primary screen, imaging, HUVEC, TNFa stimulus, immunofluorescence; HUVEC TNFa-induced VCAM-1 immunofluorescence, high-content imaging; inhibition, % at 2 µM; 95,000 compounds, 0.48% hits;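 active = inhibition above the batch mean plus 3 SD, with images confirmed as a hit by eye, cut at about 37% in these data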;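 also: 0% = TNF-stimulated DMSO wells and 100% = unstimulated control wells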
* hit, by the source's call; . = no result given. The list is not random: actives were taken first. Their share in the collection is about 1%.

SMILES	E-sel TNF inh	F-actin modifier	TNFa cytotox	VCAM1 TNFa inh
CCCSc1nsc(NC(=O)CCC)n1	25	.	.	.
CCN(CC)S(=O)(=O)c1ccc(O)c(C(=O)OCC(=O)Nc2ccc(OC(F)(F)F)cc2)c1	-7	.	.	.
CC(C)c1cc(C(=O)N/N=C/c2ccco2)n[nH]1	5	.	.	.
COc1ccc(/C(C)=N/OCC(=O)N2CC3(C)CC2CC(C)(C)C3)cc1 (stereo not drawn)	94*	.	.	.
COc1cc(C(=O)N(Cc2ccco2)Cc2cc3ccccc3[nH]c2=O)cc(OC)c1OC	.	35*	44	-8
Cc1cccc(N(CC(=O)N/N=C/c2ccc(OCC(=O)NCc3ccco3)cc2)S(C)(=O)=O)c1C	-3	0	44	78*
O=C(Nc1ccc(Cl)cn1)C1COc2ccccc2O1 (stereo not drawn)	-8	.	.	.
O=C(Nc1ccccc1N1CCOCC1)c1ccc(Cl)nc1	88*	.	.	.
O=c1cc(C(F)F)oc2c1ccc1ccccc12	93*	.	.	.
C/C(Cl)=C\Cn1c(NCCCn2ccnc2)nc2c1c(=O)n(C)c(=O)n2C	.	-35	89*	88*
CCOC(=O)CCCNC(=O)COC(=O)c1cccc(F)c1	6	.	.	.
O=C(CN1CCN(Cc2ccccc2Cl)C1=O)NCc1ccco1	64*	11	-23	4
COC(=O)c1[nH]c2cc(OC)ccc2c1NC(=O)CN1CCC(C(N)=O)CC1	-23	.	.	.
O=C(c1cccc(C(F)(F)F)c1)N1CCCC1	-22	8	-24	-18
Cc1ccc2nc(SCC(=O)Nc3cc(C(F)(F)F)ccc3N3CCOCC3)[nH]c2c1	-23	10	54	91*
COc1ccc(NC(=O)c2cc3c(Cl)nc4ccccc4c3s2)c(OC)c1	63*	.	.	.
CCCCNC(=O)C1CC(c2cccc([N+](=O)[O-])c2)=NO1 (stereo not drawn)	-22	11	-14	11
c1csc(C(c2nnnn2C2CCCC2)N2CCCC3(CCCCC3)C2)c1 (stereo not drawn)	57*	-6	-3	13
Cc1cccc(OCC(=O)Nc2cc(C)ccc2O)c1	-16	-9	-4	58*
CN(C)c1ccc(/C=N\NC(=O)CC#N)cc1	-10	.	.	.
CNC(=O)/C(C#N)=C/c1ccc(-c2ccccc2[N+](=O)[O-])o1	-7	.	.	.
COc1ccc(C(C)(C)C)cc1S(=O)(=O)N1CCN(C)CC1	11	21	-22	93*
CCN(c1ccccc1)S(=O)(=O)c1ccc(C(=O)NCC(c2cccs2)N(C)C)cc1 (stereo not drawn)	1	.	.	.
Cc1c(Cl)cnc(NC(=O)COC(=O)c2nn(C)c(=O)c3ccccc23)c1Cl	64*	.	.	.
N#CC(C#N)=C1C=CC=CN1/C(=C\c1ccccc1Cl)C(=O)c1ccccc1	69*	.	.	.
SMILES	E-sel TNF inh	F-actin modifier	TNFa cytotox	VCAM1 TNFa inh
Cc1cc(-c2c(C)[nH]n(-c3ccccc3)c2=O)n(-c2ccccc2)n1	100*	14	25	19
CN(C)CCNc1c2c(c(C#N)c3nc4ccccc4n13)CCCC2	9	-8	-34	10
Clc1ccc(CNc2ccc3nnc(-c4ccccc4)n3n2)cc1	76*	.	.	.
CCOc1ccc(N(C(C)C(=O)N/N=C(\C)c2cccc(NC(=O)c3ccccc3)c2)S(C)(=O)=O)cc1 (stereo not drawn)	-3	-5	-4	1
COc1ccccc1N1CCN(S(=O)(=O)c2ccc(Br)s2)CC1	-3	-3	-13	10
COC(=O)CSc1nnc(-c2cccc(NC(=O)c3ccc(C)cc3)c2)n1C	-17	-16	-19	-4
O=Cc1cc2ccccc2nc1SCc1ccc(Cl)c(Cl)c1	6	-49	69	72*
COc1ccc(CCN(C)c2ccc(S(=O)(=O)N3CCCC3)cn2)cc1OC	76*	.	.	.
Cc1ccc(C(=O)OCC(=O)N2CCc3ccccc32)cc1	-6	18	-4	-8
NC(=S)N/N=C/c1ccc(-c2ccc(Cl)c(Cl)c2)o1	-1	-5	8	68*
Cc1ccc(CSc2ncccc2C(=O)O)cc1	5	4	-24	-2
CCCC(=O)Oc1ccc(-c2nccc(C(OC)OC)n2)cc1	-3	.	.	.
CCC(=O)n1nc(-c2ccc(Cl)cc2)nc1NCc1ccccc1	14	-14	-13	-1
CCN1c2ccccc2-c2nc3ccccc3n2C1c1cccnc1 (stereo not drawn)	100*	8	-14	-24
C=CCNC(=S)NNC(=O)c1ccc(OCC)cc1	53*	13	-7	0
O=C1c2cccc3c([N+](=O)[O-])ccc(c23)C(=O)N1c1nccs1	44	-17	29	76*
O=C(c1cccc(F)c1)N1CCN(S(=O)(=O)c2ccc(C(F)(F)F)cc2)CC1	83*	21	-8	15
O=Cc1cc2ccccc2nc1SCc1ccc(Cl)cc1	25	-41	34	66*
CCn1c(COc2c(C)cccc2C)nnc1SCC(=O)N1CCN(c2ccccc2)CC1	-19	4	4	6
N#Cc1ccc(-c2cccnc2)nc1SCc1ccc(Cl)c(Cl)c1	67*	.	.	.
Fc1ccc2[nH]c3c(N4CCN(c5ccccc5)CC4)ncnc3c2c1	-13	.	.	.
COC(=O)c1c(NC(=O)CN2C(=O)NC3(CCc4ccccc4C3)C2=O)sc2c1CCCCC2 (stereo not drawn)	-18	.	.	.
CC1=CC(=O)C(C(C)C)=CC1=NC(=O)c1ccc(C)cc1	41	.	.	.
O=C(NC(=S)NCc1cccnc1)c1cccc2ccccc12	-11	.	.	.
CCc1cc2c(=O)n(CCC(C)C)c(=S)[nH]c2s1	-30	.	.	.
SMILES	E-sel TNF inh	F-actin modifier	TNFa cytotox	VCAM1 TNFa inh
O=c1cc(CO)oc(C(Nc2ccccn2)c2ccccc2F)c1O (stereo not drawn)	68*	-1	-19	-3
CCC(C)N(CC(=O)Nc1cccc(C)c1C)C(=O)CCl (stereo not drawn)	-4	.	.	.
NNC(=O)c1ccc2c(c1)S(=O)(=O)NNC2=O	11	.	.	.
O=C(Nc1nnc(C2CC2)s1)c1cc(-c2ccccc2)nn1-c1ccccc1	97*	.	.	.
Cc1cccc(OCCC(=O)Nc2ccc(F)c(Cl)c2)c1	-33	.	.	.
COc1cc(/C=C/C(=O)N2CCN(CC(O)COc3ccccc3)CC2)cc(OC)c1OC (stereo not drawn)	66*	33	-23	2
Cc1cc(O)c(C(C)C)cc1NS(=O)(=O)c1ccccc1	-19	6	-13	11
COc1ccccc1C(=O)NNC(=O)c1nn(Cc2ccccc2)c(=O)c2ccccc12	-26	.	.	.
Cc1ccc(S(=O)(=O)c2cc(C#N)c(=O)[nH]c2N)cc1	9	62*	-23	-4
Cc1cc(C)n(-c2nc(-c3cccc(Cl)c3)cs2)n1	.	-28	86*	90*
O=c1c2ccccc2n2c(-c3cccc(F)c3)nnc2n1Cc1ccccc1	74*	.	.	.
